Of roughly 7,900 targets only a part is listed; those with a hit were picked by preference. About 0.6% of all pairs of compound and target were hits.
Compound: c1cc(OCCN2CCCCC2)cc(-c2n[nH]c3ccc(-c4nnc[nH]4)cc23)c1
Assay: log2 fold change, soluble protein after heating vs DMSO (PISA); higher = thermal stabilisation; K562 cells, 10 uM, 30 min; active = over 0.2 and 3.5 SD of the protein, either way, in both replicates (recomputed)
Summary of the method: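 Aliquots of K562 cells (2×10^6 cells/mL) treated with 10 μM compound for 30 min were heated for 3 min over 48°C-58°C. After pooling and extraction in PBS with 0.5% NP-40 at 4°C, soluble protein from a 21,000xg, 90 min spin was quantified by TMTpro 16plex LC-MS/MS with channel sums equalised. Thermal stability is expressed against control samples, from duplicates, as a log2 fold change.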

UniProt Q5VWP2, sequence (Q5VWP2 whole entry, looked up): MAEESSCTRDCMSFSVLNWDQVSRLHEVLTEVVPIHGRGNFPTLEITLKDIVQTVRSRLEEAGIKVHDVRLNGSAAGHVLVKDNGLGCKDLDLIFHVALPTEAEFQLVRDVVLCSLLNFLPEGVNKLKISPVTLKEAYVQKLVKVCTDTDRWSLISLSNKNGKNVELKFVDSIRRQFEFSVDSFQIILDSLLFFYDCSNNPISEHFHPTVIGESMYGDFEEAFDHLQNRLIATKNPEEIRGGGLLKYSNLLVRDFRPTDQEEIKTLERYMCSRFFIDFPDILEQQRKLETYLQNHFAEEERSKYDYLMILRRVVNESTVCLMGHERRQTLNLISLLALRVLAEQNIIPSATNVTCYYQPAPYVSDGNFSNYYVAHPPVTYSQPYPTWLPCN
UniProt Q9H5Q4, sequence (Q9H5Q4 whole entry, looked up): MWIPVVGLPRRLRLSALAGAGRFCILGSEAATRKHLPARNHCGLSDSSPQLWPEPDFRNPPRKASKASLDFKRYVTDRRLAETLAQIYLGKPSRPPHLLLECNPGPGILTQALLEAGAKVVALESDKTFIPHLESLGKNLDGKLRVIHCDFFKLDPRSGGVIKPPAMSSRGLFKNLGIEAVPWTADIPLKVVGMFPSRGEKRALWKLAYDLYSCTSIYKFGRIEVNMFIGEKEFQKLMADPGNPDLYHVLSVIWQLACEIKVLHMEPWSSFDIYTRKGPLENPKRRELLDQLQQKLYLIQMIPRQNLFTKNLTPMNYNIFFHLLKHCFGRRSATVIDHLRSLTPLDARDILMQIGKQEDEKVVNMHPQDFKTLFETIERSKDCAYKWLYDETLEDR
UniProt Q01085, sequence (Q01085 whole entry, looked up): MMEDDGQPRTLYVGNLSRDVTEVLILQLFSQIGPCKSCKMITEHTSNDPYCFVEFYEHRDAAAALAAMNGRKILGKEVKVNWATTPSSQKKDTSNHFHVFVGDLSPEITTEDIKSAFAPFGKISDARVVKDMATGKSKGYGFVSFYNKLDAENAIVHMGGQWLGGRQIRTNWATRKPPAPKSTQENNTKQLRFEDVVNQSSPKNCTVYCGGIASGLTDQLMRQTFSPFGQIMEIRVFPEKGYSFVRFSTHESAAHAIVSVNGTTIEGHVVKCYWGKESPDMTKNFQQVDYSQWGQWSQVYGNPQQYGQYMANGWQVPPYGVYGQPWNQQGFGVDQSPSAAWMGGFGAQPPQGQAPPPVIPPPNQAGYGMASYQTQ
UniProt Q8N1S5, sequence (Q8N1S5 whole entry, looked up): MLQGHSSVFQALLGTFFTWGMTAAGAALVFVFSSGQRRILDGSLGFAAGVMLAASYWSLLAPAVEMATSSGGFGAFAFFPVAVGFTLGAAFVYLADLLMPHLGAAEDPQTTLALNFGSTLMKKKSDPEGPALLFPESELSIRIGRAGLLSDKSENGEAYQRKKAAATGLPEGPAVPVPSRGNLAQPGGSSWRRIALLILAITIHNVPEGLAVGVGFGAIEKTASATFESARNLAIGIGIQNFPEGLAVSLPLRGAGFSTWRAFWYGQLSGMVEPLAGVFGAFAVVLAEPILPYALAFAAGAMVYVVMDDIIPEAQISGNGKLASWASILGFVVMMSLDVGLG
UniProt Q9NRS6, sequence (Q9NRS6 whole entry, looked up): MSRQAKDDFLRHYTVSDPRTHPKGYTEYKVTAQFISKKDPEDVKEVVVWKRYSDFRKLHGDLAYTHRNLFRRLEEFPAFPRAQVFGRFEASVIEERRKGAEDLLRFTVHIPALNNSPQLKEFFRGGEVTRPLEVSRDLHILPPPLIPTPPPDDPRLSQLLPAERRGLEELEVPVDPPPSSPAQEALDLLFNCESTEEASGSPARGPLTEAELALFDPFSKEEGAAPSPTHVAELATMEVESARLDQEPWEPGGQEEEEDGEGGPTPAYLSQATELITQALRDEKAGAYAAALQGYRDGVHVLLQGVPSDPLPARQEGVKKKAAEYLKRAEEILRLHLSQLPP
UniProt Q9BWG4, sequence (Q9BWG4 whole entry, looked up): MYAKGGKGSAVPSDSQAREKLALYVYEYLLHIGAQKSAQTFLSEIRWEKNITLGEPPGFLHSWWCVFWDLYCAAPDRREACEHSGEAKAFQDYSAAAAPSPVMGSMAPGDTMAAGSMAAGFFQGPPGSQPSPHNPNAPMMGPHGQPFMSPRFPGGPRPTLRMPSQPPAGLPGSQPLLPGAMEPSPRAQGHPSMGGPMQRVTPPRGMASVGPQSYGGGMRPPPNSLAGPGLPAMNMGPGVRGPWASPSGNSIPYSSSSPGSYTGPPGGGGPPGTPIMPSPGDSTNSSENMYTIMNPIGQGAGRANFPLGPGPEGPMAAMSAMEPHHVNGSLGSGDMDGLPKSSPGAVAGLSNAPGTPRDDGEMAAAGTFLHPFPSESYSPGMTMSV
UniProt O43815, sequence (O43815 whole entry, looked up): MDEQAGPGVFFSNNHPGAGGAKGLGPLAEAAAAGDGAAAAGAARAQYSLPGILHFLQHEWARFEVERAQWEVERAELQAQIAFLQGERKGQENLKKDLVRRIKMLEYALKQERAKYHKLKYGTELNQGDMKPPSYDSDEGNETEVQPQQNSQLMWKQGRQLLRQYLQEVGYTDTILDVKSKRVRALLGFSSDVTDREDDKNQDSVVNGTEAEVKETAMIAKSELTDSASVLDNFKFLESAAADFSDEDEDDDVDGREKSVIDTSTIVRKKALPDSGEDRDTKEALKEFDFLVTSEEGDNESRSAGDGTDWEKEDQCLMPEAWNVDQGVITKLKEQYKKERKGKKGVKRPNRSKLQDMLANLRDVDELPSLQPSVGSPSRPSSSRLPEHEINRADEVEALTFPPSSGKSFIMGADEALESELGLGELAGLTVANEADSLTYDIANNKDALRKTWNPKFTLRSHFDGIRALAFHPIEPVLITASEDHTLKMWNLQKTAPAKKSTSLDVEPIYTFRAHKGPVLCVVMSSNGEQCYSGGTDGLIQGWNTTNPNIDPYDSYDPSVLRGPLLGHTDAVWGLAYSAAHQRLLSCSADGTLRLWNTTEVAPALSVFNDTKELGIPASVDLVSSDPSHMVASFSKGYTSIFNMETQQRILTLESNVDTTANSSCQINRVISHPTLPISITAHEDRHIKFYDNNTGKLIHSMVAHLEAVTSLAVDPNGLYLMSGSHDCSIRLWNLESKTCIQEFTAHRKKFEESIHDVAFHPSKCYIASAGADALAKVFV
UniProt Q9UMY4, sequence (Q9UMY4 whole entry, looked up): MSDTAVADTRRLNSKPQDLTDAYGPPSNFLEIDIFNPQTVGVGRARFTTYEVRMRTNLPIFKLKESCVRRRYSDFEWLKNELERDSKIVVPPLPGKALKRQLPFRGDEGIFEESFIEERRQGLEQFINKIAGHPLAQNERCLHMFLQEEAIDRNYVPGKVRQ
UniProt P08579, sequence (P08579 whole entry, looked up): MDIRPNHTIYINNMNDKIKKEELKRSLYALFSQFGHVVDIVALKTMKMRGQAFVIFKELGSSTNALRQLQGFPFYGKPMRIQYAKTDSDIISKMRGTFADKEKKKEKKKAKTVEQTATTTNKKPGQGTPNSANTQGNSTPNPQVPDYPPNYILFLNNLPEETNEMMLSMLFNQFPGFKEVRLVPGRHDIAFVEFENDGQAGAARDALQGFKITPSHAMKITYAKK
UniProt Q8NEF9, sequence (Q8NEF9 whole entry, looked up): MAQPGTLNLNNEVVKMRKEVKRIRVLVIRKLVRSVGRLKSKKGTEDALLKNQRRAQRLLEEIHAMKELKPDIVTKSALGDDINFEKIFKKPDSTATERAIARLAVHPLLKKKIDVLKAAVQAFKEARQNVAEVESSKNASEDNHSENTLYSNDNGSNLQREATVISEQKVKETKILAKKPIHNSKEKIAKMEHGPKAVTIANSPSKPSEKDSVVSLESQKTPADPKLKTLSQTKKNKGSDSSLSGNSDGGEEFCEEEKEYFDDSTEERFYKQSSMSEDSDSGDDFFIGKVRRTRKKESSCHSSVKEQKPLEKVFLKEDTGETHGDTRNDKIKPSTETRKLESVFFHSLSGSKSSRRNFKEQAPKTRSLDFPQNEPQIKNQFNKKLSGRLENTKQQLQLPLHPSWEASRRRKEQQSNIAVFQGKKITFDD

log2 fold change, inactive:
SNRPB2 (UniProt P08579) -0.034
SNX15 (UniProt Q9NRS6) -0.073
TIAL1 isoform 2 (UniProt Q01085) -0.036
TENT5C (UniProt Q5VWP2) -0.133
SLC39A11 (UniProt Q8N1S5) -0.122
TFB2M (UniProt Q9H5Q4) 0.003
SSBP4 (UniProt Q9BWG4) -0.093
SYNE1 (UniProt Q8NF91) 0.006
SRFBP1 (UniProt Q8NEF9) 0.116
STRN (UniProt O43815) -0.031
SYNE2 isoform 2 (UniProt Q8WXH0) 0.03
SNX12 isoform 1 (UniProt Q9UMY4) -0.066
